Compound activity deposited in PubChem by several laboratories.
A selection: hits, their analogues and other compounds. The true share with any hit is near 4.5%.
PfHsp90 set2 – inhibits growth of yeast expressing Plasmodium falciparum Hsp90 | S. cerevisiae expressing PfHsp90, BacTiter-Glo ATP, 48 h; yeast lacking PDR1 and PDR3 efflux regulators | inhibition, % at 9.4 µM | hit rate 0.32% among 310,000;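 active means every replicate shows inhibition above about 80%, whatever the replicate mean, limit read from the data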;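 further: 0% = DMSO neutral controls and 100% = 20 µM radicicol positive controls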
SKKanGAS inh – blocks kanamycin growth of S. pyogenes SKKanGAS strain; BacTiter-Glo, 6 h; inhibition, % at 7.5 µM; hit rate 1.3% among 300,000; AID 1662;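 active means mean replicate score, as percent of positive control median, at least 50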;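 further: strain carries kanamycin resistance gene driven by streptokinase promoter and grows in 40 µg/ml kanamycin; loss of luminescence reflects streptokinase promoter inhibition or plain growth inhibition; 0% = median of DMSO wells and 100% = positive control at its reference dose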
tim10-1 inh – growth inhibitors of tim10-1 mutant yeast | S. cerevisiae tim10-1 ts strain growth, BacTiter-Glo, 24 h | inhibition, % at 20 µM | hit rate 2.2% among 330,000;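 active means inhibition of at least 40%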;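 further: mutant grown at 25 °C; 0% = DMSO wells with yeast and 100% = wells holding no yeast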
tim23-1 inh – growth inhibitors of tim23-1 mutant yeast; S. cerevisiae tim23-1 growth, BacTiter-Glo luminescence, 24 h; inhibition, % at 20 µM; hit rate 1.3% among 330,000; AID 463212;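 active means growth inhibition of the mutant yeast at or above 50%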;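 further: temperature-sensitive mutant grown at 25 °C; plate controls were DMSO-treated mutant yeast for no effect and medium wells lacking yeast for full effect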
TIM10 inh – growth inhibitors of TIM10 yeast strain; AID 463195; hit rate 1.4% among 330,000; inhibition, % at 10 µM; S. cerevisiae TIM10 strain growth, BacTiter-Glo luminescence, 24 h;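 active means inhibition of 40% or more at the single tested concentration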;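 further: wild-type TIM10 isogenic control strain grown at permissive 25 °C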
NLRP3 yeast inh – inhibitors of NALP3 inflammasome in yeast; Yeast reconstituted NLRP3/ASC/caspase-1, beta-gal luminescence, 24 h; inhibition, % at 10 µM; hit rate 0.39% among 330,000;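 active means inhibition of 50% or more; inactive means inhibition below 50%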;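 further: plate controls were induced DMSO wells for no effect and uninduced yeast grown without galactose for full effect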
NALP3 confirm – confirmation of NALP3 inhibitors in yeast | shares compounds with NLRP3 yeast inh | yeast expressing human NALP3, luminescence | inhibition, % at 10 µM | hit rate 81% among 1,300 | AID 435006; in the data active means inhibition above about 48%
Casp1 ASC ctr – active in yeast caspase-1-ASC counter-screen for NALP3 inhibitors; shares compounds with NLRP3 yeast inh; yeast expressing Caspase-1-ASC, luminescence counter screen; hit rate 66% among 1,000; inhibition, % at 10 µM
NALP3 yeast rt – yeast NALP3 inhibition, confirmed on retest; yeast expressing human NALP3, luminescence read-out; hit rate 53% among 1,000; AID 488794; shares compounds with NLRP3 yeast inh; inhibition, % at 10 µM
* hit, by the source's call; x = not tested or not shown. Unless noted, no stated cut-off is given here; in the data, active means inhibition above about 50%; inactive means the rest.

SMILES | PfHsp90 set2 | SKKanGAS inh | tim10-1 inh | tim23-1 inh | TIM10 inh | NLRP3 yeast inh | NALP3 confirm | Casp1 ASC ctr | NALP3 yeast rt
Cc1ccc(C)c(NC(=O)c2cc3ccccc3o2)c1 | -3.0 | -2.5 | 24.7 | 30.7 | -13.6 | 54.7* | 43.7 | 51.6* | 40.8
O=C1c2cccc(O)c2C(=O)c2c(O)cccc21 | x | 6.3 | 21.5 | 44.2 | 26.7 | 60.3* | 64.5* | x | x
CS(=O)(=O)c1nc(-c2ccc(F)cc2)cc(C(F)(F)F)n1 | 9.4 | -0.4 | x | x | x | x | x | x | x
CCOc1cc(C2Nc3ccccc3C(=O)N2c2ccccc2)c(Br)cc1OCC(=O)O (stereo not given) | -38.2 | 1.8 | 5.9 | -1.6 | -1.3 | -100.0 | -31.0 | x | x
COCC(C)NC(=O)CCS(=O)(=O)c1nc(-c2ccc(OC)cc2)cc(C(F)(F)F)n1 (stereo not given) | 9.0 | -11.5 | 18.9 | 7.4 | 10.3 | -4.3 | x | x | x
CC(Oc1ccccc1)C(=O)Nc1cc(Cl)ccc1-n1cncn1 (stereo not given) | x | 17.9 | 11.5 | 14.5 | -6.3 | 56.9* | 58.7* | 52.3* | 46.0
O=C(OCC(=O)N1CCCCC1)c1ccc2ccccc2n1 | x | x | 3.6 | 9.0 | 5.9 | 11.5 | x | x | x
Cc1ccc(-c2cc3nc(-c4ccccc4)cc(N4CCC5(CC4)OCCO5)n3n2)cc1 | -14.7 | 14.0 | 19.5 | 23.8 | 13.2 | 12.0 | x | x | x
Cc1[nH]nc(Nc2ccc(Br)cc2)c1[N+](=O)[O-] | 5.1 | -4.8 | -4.8 | 3.5 | 4.8 | 52.2* | 46.1 | x | x
COc1ccc(Cl)cc1C(=O)O/N=C(\N)c1ccncc1 | 1.8 | -3.4 | 12.6 | 6.0 | 2.7 | 6.6 | x | x | x
Cn1c(N2CCOCC2)c(/C=N/OC(=O)c2ccc(F)cc2)c2ccccc21 | 16.6 | 7.6 | 37.8 | 16.9 | 9.4 | 65.2* | 84.5* | 61.2* | 55.6*
c1ccc(CSc2nnc(-c3cccs3)n2Cc2ccco2)cc1 | x | 0.9 | 39.5 | 34.1 | 22.8 | -103.1 | -1.6 | x | x
CC(C)Cn1c2ccccc2c2cc(C(=O)O)ccc21 | x | 0.1 | 30.8 | 21.3 | 18.1 | -123.3 | 8.6 | x | x
O=C1c2ccsc2SCCN1Cc1ccccc1 | 11.5 | 17.5 | 25.8 | 10.8 | -8.1 | 58.0* | 42.8 | 48.3 | 47.0
CC1(c2nnc(-c3ccccc3)o2)CC(c2ccc(Cl)cc2)=NO1 (stereo not given) | 19.8 | -6.2 | 6.0 | 26.8 | -21.4 | 51.9* | 56.1* | 25.9 | 21.9
NS(=O)(=O)c1ccc(NC(=O)CN2CCc3ccccc3C2)cc1 | 8.3 | 0.5 | -14.9 | 1.2 | -2.3 | 9.7 | x | x | x
CN(C)c1oc(/C=C/c2ccccc2)nc1C#N | 31.7 | -18.5 | -0.6 | 20.6 | 14.7 | 53.8* | 42.1 | 56.9* | 50.3*
CCN(CC(=O)NCc1ccc(Cl)cc1)C(=O)c1cccc(S(=O)(=O)Nc2ccc(OC)cc2)c1 | x | -2.5 | -4.9 | -0.9 | 2.1 | 20.9 | x | x | x
C[C@H](NC(=O)C1CCN(S(=O)(=O)c2ccccc2)CC1)C(=O)NCc1cccc(C(F)(F)F)c1 | -22.0 | -6.6 | -10.6 | -5.6 | -4.9 | -1.2 | x | x | x
CC1CCCN(CCOc2cccc(Oc3ccccc3)c2)C1 (stereo not given) | 4.2 | 2.4 | -37.8 | -18.8 | -43.3 | 50.3* | 55.8* | 44.8 | 39.6
CCCC(=O)c1ccc(N2CCCC2)c(F)c1 | 16.2 | -2.7 | 15.3 | 12.7 | 3.8 | 55.5* | 12.8 | x | x
Cc1ccc2c(CC(=O)N(C)c3c(N)n(Cc4ccccc4)c(=O)[nH]c3=O)coc2c1 | -5.6 | -1.0 | 4.0 | 0.6 | 7.3 | -3.4 | x | x | x
COc1ccccc1-c1sc2cc3c(cc2c1C#Cc1cncn1C)OCO3 | 47.6 | x | -47.8 | 0.7 | -2.1 | 20.6 | x | x | x
Cc1ccc(C)c(-n2nnnc2SCC(=O)NNC(=O)c2ccco2)c1 | -4.0 | -2.5 | -0.9 | 12.1 | 10.4 | 19.8 | x | x | x
C/C(=N\NC(=O)c1ccccc1)c1c(C)[nH]n(-c2ccccc2)c1=O | 12.7 | 19.5 | 20.1 | 19.6 | -5.8 | 16.4 | x | x | x
SMILES | PfHsp90 set2 | SKKanGAS inh | tim10-1 inh | tim23-1 inh | TIM10 inh | NLRP3 yeast inh | NALP3 confirm | Casp1 ASC ctr | NALP3 yeast rt
CCN1CCN(C(=O)c2ccc(-c3nc4ccccc4s3)s2)CC1 | -1.8 | -0.8 | 24.0 | 12.9 | 11.6 | 8.3 | x | x | x
Cn1c2ccccc2c2c(C(=O)O)cn(C3CCCC3)c(=O)c21 | -1.7 | 0.4 | -6.7 | -2.9 | 2.0 | 4.1 | x | x | x
O=C(Nc1ccc2c(c1)OCCO2)c1cc2ccccc2o1 | -9.4 | -38.9 | 2.3 | 29.8 | 29.8 | 52.6* | 68.7* | 63.3* | 73.0*
CCOC(=O)C1=C(C)NC(C)=C(C(=O)OC)C1c1cccc(Cl)c1Cl (stereo not given) | 4.6 | -7.7 | 35.4 | 48.8 | 17.3 | 8.2 | x | x | x
O=C(Nc1ccc2ccccc2c1)c1ccc(Cl)cc1Cl | -27.9 | 32.4 | 38.2 | 23.8 | 11.6 | 3.8 | x | x | x
COc1ccc(-c2cccc(NC(=O)c3ccco3)c2)nn1 | -18.5 | -13.5 | -5.6 | 16.2 | 2.0 | 19.5 | x | x | x
COc1cccc(Nc2nc(-c3cccc(N4C(=O)c5ccccc5C4=O)c3)cs2)c1 | -1.1 | 12.6 | 22.1 | 14.5 | 20.5 | 13.5 | x | x | x
O=C(Nc1ccccc1)c1cc2ccccc2c(=O)s1 | 20.8 | -7.4 | -12.2 | 15.4 | 18.5 | 58.8* | 10.3 | x | x
COc1ccc(/C=C2\SC(=O)N(CCNC(=O)C3=COCCO3)C2=O)cc1 | 12.1 | -7.1 | -9.7 | 3.1 | -13.5 | 7.1 | x | x | x
CN(C)CC/C=C1/c2cc(F)ccc2Sc2ccc(Cl)cc21 | -19.1 | 1.0 | 14.6 | 4.3 | 20.7 | 35.9 | x | x | x
CC1CCN(S(=O)(=O)c2cccc(-c3cn4cc(Cl)ccc4n3)c2)CC1 | 31.4 | 0.9 | 19.7 | 33.9 | 25.5 | 64.4* | 74.8* | 38.0 | 33.4
Cc1c(Cl)cccc1NC(=O)CNC(=O)c1cn(-c2ccccc2)nc1-c1cccnc1 | -33.3 | x | 8.7 | 1.7 | 1.4 | 12.6 | x | x | x
C[C@H](CO)N1C[C@H](C)[C@@H](CN(C)Cc2ccc(-c3ccccc3)cc2)Oc2c(NS(=O)(=O)c3cccs3)cccc2C1=O | -22.4 | x | 8.9 | 11.3 | 7.2 | 12.8 | x | x | x
CCOc1ccc(Nc2nc(N)nc(CSC(=S)N3CCN(c4ccccc4)CC3)n2)cc1 | 13.9 | 27.1 | 7.0 | 26.1 | 8.0 | 10.0 | x | x | x
O=C(/C=C/c1cccc(C(F)(F)F)c1)OCC(=O)N1CCN(c2ccccc2)CC1 | x | x | 11.6 | 6.9 | -6.2 | 29.5 | x | x | x
O=C(CN(C(=O)c1csnn1)c1ccc(F)c(Cl)c1)NC1CCCC1 | -37.9 | -10.6 | -4.8 | 5.8 | 4.4 | 13.7 | x | x | x
